# Measured values published in the supplement of paper PMC4022240.
# ± gives the standard deviation.
# T1: HaloTag-ATRX ADD domain (163-292)
# T1 chain: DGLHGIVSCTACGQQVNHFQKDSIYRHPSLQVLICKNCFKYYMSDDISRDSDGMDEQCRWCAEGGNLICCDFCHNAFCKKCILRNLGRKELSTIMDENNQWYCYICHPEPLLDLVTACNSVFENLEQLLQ
# Tests used:
# Assay in all cases: peptide microarray binding signal (635 nm), min-max normalized on array (fraction of array maximum); higher = stronger binding
# Conditions in all cases: peptide region: H2B 7-19
# [1] = target: T1, HaloTag-ATRX ADD domain (163-292)
# Experimental: (§1)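 Histone 13-mer peptides were synthesized as cellulose conjugates with a C-terminal 20-atom PEG linker and printed in triplicate on nitrocellulose. The sequence given is the unmodified backbone; PTMs (Kme1/2/3, Kac, Sph/Tph, Rme/Rme2a/Rme2s, Rcit) are listed in the label and the 'peptide modifications' condition. Slides were probed at 4 °C for 1 h with biotin-labelled (HQ)5-HaloTag reader fusions (ATRX-ADD, ING2-PHD) then streptavidin-Alexa647, or with rabbit histone antibodies then anti-rabbit Alexa647. The mean 635 nm signal of the triplicate spots was scaled 0-1 between the lowest and highest values on each array.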
# [2] = target: HaloTag-ING2 PHD (mouse Ing2 200-280)
# Experimental: as §1
# [3] = target: anti-H3K4me3 antibody ab8580
# Experimental: as §1
# [4] = target: anti-H3K9me3 antibody ab8898
# Experimental: as §1
# [5] = peptide modifications: H2BK11ac H2BS14ph H2BK15ac, binder concentration: 1:2,000 dilution
# [6] = peptide modifications: H2BK11ac H2BS14ph H2BK15ac, binder concentration: 1:10,000 dilution
# [7] = peptide modifications: H2BK12ac, binder concentration: 1:2,000 dilution
# [8] = peptide modifications: H2BK12ac, binder concentration: 1:10,000 dilution
# [9] = peptide modifications: H2BK12ac H2BK16ac, binder concentration: 1:2,000 dilution
# [10] = peptide modifications: H2BK12ac H2BK16ac, binder concentration: 1:10,000 dilution
# [11] = peptide modifications: H2BS14ph, binder concentration: 1:2,000 dilution
# [12] = peptide modifications: H2BS14ph, binder concentration: 1:10,000 dilution
# [13] = peptide modifications: H2BK12ac H2BK15ac, binder concentration: 1:2,000 dilution
# [14] = peptide modifications: H2BK12ac H2BK15ac, binder concentration: 1:10,000 dilution
binder,measurement,setting,value
APAPKKGSKKAVT [H2B 7-19 A P A P Kac K G Sph Kac K A V T],peptide microarray binding signal,"[1]; peptide modifications: H2BK11ac H2BS14ph H2BK15ac, binder concentration: 50 nM",0.00176 ± 7.1e-05
same,peptide microarray binding signal,"[1]; peptide modifications: H2BK11ac H2BS14ph H2BK15ac, binder concentration: 500 nM",0.00238 ± 7.9e-05
same,peptide microarray binding signal,"[2]; peptide modifications: H2BK11ac H2BS14ph H2BK15ac, binder concentration: 10 nM",0.00286 ± 8.4e-05
same,peptide microarray binding signal,"[2]; peptide modifications: H2BK11ac H2BS14ph H2BK15ac, binder concentration: 100 nM",0.00149 ± 3.1e-05
same,peptide microarray binding signal,[3]; [5],0.00157 ± 4.2e-05
same,peptide microarray binding signal,[3]; [6],0.000742 ± 1.3e-05
same,peptide microarray binding signal,[4]; [5],0.000393 ± 1e-05
same,peptide microarray binding signal,[4]; [6],0.000692 ± 7.3e-06
APAPKKGSKKAVT [H2B 7-19 A P A P K Kac G S K K A V T],peptide microarray binding signal,"[1]; peptide modifications: H2BK12ac, binder concentration: 50 nM",0.00335 ± 0.0001
same,peptide microarray binding signal,"[1]; peptide modifications: H2BK12ac, binder concentration: 500 nM",0.0041 ± 0.00068
same,peptide microarray binding signal,"[2]; peptide modifications: H2BK12ac, binder concentration: 10 nM",0.00471 ± 0.00015
same,peptide microarray binding signal,"[2]; peptide modifications: H2BK12ac, binder concentration: 100 nM",0.00737 ± 0.00077
same,peptide microarray binding signal,[3]; [7],0.000208 ± 4.5e-06
same,peptide microarray binding signal,[3]; [8],0.000799 ± 1.7e-05
same,peptide microarray binding signal,[4]; [7],0.00116 ± 0.00021
same,peptide microarray binding signal,[4]; [8],0.00213 ± 0.00019
APAPKKGSKKAVT [H2B 7-19 A P A P K Kac G S K Kac A V T],peptide microarray binding signal,"[1]; peptide modifications: H2BK12ac H2BK16ac, binder concentration: 50 nM",0.0107 ± 0.00094
same,peptide microarray binding signal,"[1]; peptide modifications: H2BK12ac H2BK16ac, binder concentration: 500 nM",0.00552 ± 0.0027
same,peptide microarray binding signal,"[2]; peptide modifications: H2BK12ac H2BK16ac, binder concentration: 10 nM",0.00734 ± 0.00071
same,peptide microarray binding signal,"[2]; peptide modifications: H2BK12ac H2BK16ac, binder concentration: 100 nM",0.0104 ± 0.0012
same,peptide microarray binding signal,[3]; [9],0.000302 ± 2.2e-05
same,peptide microarray binding signal,[3]; [10],0.0016 ± 0.00014
same,peptide microarray binding signal,[4]; [9],0.00136 ± 0.00029
same,peptide microarray binding signal,[4]; [10],0.00127 ± 8.9e-05
APAPKKGSKKAVT [H2B 7-19 A P A P K K G Sph K K A V T],peptide microarray binding signal,"[1]; peptide modifications: H2BS14ph, binder concentration: 50 nM",0.00226 ± 0.00011
same,peptide microarray binding signal,"[1]; peptide modifications: H2BS14ph, binder concentration: 500 nM",0.00381 ± 2.8e-05
same,peptide microarray binding signal,"[2]; peptide modifications: H2BS14ph, binder concentration: 10 nM",0.00263 ± 3.9e-05
same,peptide microarray binding signal,"[2]; peptide modifications: H2BS14ph, binder concentration: 100 nM",0.00163 ± 1.7e-05
same,peptide microarray binding signal,[3]; [11],0.000302 ± 3.1e-06
same,peptide microarray binding signal,[3]; [12],0.000799 ± 1.7e-05
same,peptide microarray binding signal,[4]; [11],0.000438 ± 3.5e-05
same,peptide microarray binding signal,[4]; [12],0.00075 ± 4e-05
APAPKKGSKKAVT [H2B 7-19 A P A P K Kac G S Kac K A V T],peptide microarray binding signal,"[1]; peptide modifications: H2BK12ac H2BK15ac, binder concentration: 50 nM",0.00342 ± 5.6e-05
same,peptide microarray binding signal,"[1]; peptide modifications: H2BK12ac H2BK15ac, binder concentration: 500 nM",0.00938 ± 0.0002
same,peptide microarray binding signal,"[2]; peptide modifications: H2BK12ac H2BK15ac, binder concentration: 10 nM",0.00609 ± 0.00019
same,peptide microarray binding signal,"[2]; peptide modifications: H2BK12ac H2BK15ac, binder concentration: 100 nM",0.00503 ± 0.00011
same,peptide microarray binding signal,[3]; [13],0.00285 ± 0.0017
same,peptide microarray binding signal,[3]; [14],0.0012 ± 3.2e-05
same,peptide microarray binding signal,[4]; [13],0.000966 ± 7.9e-05
same,peptide microarray binding signal,[4]; [14],0.000923 ± 9.6e-06
